# Values joined by “and” are separate entries in the source; they are usually repeats but may differ in a detail not shown here. Equal entries are not always repeated. Records with an inconclusive call do not appear. Active and inactive are the calls of the source.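 The calls were made as follows, unless noted: active = compounds whose cell count with miR-34 switched on is under 0.7 times the count with it off; inactive = the rest.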
# Tests used:
# [1] = viability loss in pontine glioma line – cell-based, JHH-DIPG-1, MIPE4.0, CellTiter-Glo, qHTS, dose response (AID 1347062; cut-off not given, nearly all actives have AC50 up to about 27 µM); conditions: JHH-DIPG-1 viability, CellTiter-Glo ATP luminescence
# [2] = growth inhibition of DIPG cells – cell-based, MIPE4.0 library, CellTiter-Glo luminescence, qHTS (AID 1347066; cut-off not given, nearly all actives have AC50 up to about 30 µM;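 also: cells exposed to compound for 48 hours before readout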); conditions: SU-DIPG-VI viability, CellTiter-Glo ATP luminescence
# [3] = viability loss with induced miR-34 in A549 – imaging, A549 dox-inducible miR-34, nuclei and caspase counts, primary screen (AID 1347080); conditions: A549 miR-34 inducible, Hoechst nuclei count, 48 h
# [4] = MELAS cybrid and Rieske KO viability enhancers – cell-based, MELAS cybrids, Rieske KO mouse fibroblasts, CellTiter-Glo, primary screen (AID 1508586;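 active = mean z-score across replicates of 1.96 or higher in either the MELAS or the Rieske mutant cell line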;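 also: z relative to plate mean and SD of compound and empty wells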); conditions: low glucose
# [5] = blockers of cellular phospholipid synthesis – cell-based, LOPAC library, screen 4, primary screen (AID 1347384; call rule not given here); conditions: animal cells, phospholipid biosynthesis inhibition screen; at 10 µM
# [6] = compounds altering HSF1 focus formation in cells – imaging, Selleck Cancer Library (AID 1347162; in the data active = plate-normalised HSF1 focus index below about 0.46); conditions: human cells, HSF1 nuclear foci imaging, at 10 µM; SSMD: measured here: HSF1 foci SSMD mean; cell count: measured here: cell number; plate-normalised HSF1 focus index: stronger effect = lower value
# [7] = viability loss in pontine glioma line – cell-based, SU-DIPG-IV, MIPE4.0, CellTiter-Glo, qHTS, dose response (AID 1347063; cut-off not given, nearly all actives have AC50 up to about 30 µM;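 also: compound exposure lasted 48 hours before the viability readout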); conditions: CellTiter-Glo ATP luminescence
# [8] = stronger effect = lower value, cell number ratio, induced over uninduced
# [9] = measured here: relative caspase fold change +Dox/-Dox
# [10] = measured here: total cells with miR-34 induction, stronger effect = lower value
# [11] = measured here: total cells without miR-34 induction
# [12] = MELAS cybrid survival, CellTiter-Glo 48 h, stronger effect = higher value
# [13] = Rieske KO mouse fibroblast survival, CellTiter-Glo 72 h
compound,measurement,setting,value
CC1=C(C(=O)O)N2C(=O)[C@@H](NC(=O)[C@H](N)C3=CCC=CC3)[C@H]2SC1,outcome,[1],inactive
same,outcome,[2],inactive
CN1[C@@H]2CC[C@H]1CC(OC(=O)C(O)c1ccccc1)C2 (stereo partly drawn),fold change,[3]; [8],0.916 (inactive)
same,fold change,[3]; [9],1.3
same,cell count,[3]; [10],8240
same,cell count,[3]; [11],9000
same,z-score,[4]; [12],0.652 (inactive)
same,z-score,[4]; [13],0.375
Nc1cc(-c2ccncc2)c[nH]c1=O,fold change,[3]; [8],0.97 (inactive) and 0.958 (inactive)
same,fold change,[3]; [9],0.721 and 1.08
same,cell count,[3]; [10],9670 and 8610
same,cell count,[3]; [11],9980 and 8980
same,z-score,[4]; [12],-0.926 (inactive)
same,z-score,[4]; [13],-1.08
Nc1ncnc2c1ncn2[C@@H]1O[C@H](COP(=O)(O)O)[C@@H](O)[C@H]1O,fold change,[3]; [8],0.848 (inactive)
same,fold change,[3]; [9],1.03
same,cell count,[3]; [10],9640
same,cell count,[3]; [11],11400
same,z-score,[4]; [12],0.774 (inactive)
same,z-score,[4]; [13],0.196
CC1=C(C(=O)O)N2C(=O)[C@@H](NC(=O)[C@H](N)c3ccc(O)cc3)[C@H]2SC1,fold change,[3]; [8],0.85 (inactive)
same,fold change,[3]; [9],1.87
same,cell count,[3]; [10],8500
same,cell count,[3]; [11],10000
same,z-score,[4]; [12],0.444 (inactive)
same,z-score,[4]; [13],0.13
C[C@]12CCC(=O)C=C1C=C[C@@H]1[C@@H]2CC[C@@]2(C)[C@H]1CC[C@@]21CCC(=O)O1,fold change,[3]; [8],0.826 (inactive)
same,fold change,[3]; [9],1.19
same,cell count,[3]; [10],8530
same,cell count,[3]; [11],10300
same,z-score,[4]; [12],-0.57 (inactive) and -0.163 (inactive)
same,z-score,[4]; [13],-0.749 and -0.289
C=CC(N)CCC(=O)O (stereo not drawn),fold change,[3]; [8],0.942 (inactive) and 0.866 (inactive) and 0.941 (inactive)
same,fold change,[3]; [9],1.9 and 1.11 and 2.08
same,cell count,[3]; [10],9530 and 8830 and 11000
same,cell count,[3]; [11],10100 and 10200 and 11700
same,outcome,[5],inactive
same,z-score,[4]; [12],-0.0921 (inactive)
same,z-score,[4]; [13],0.0881
CC1(C)O[C@@H]2C[C@H]3[C@@H]4C[C@H](F)C5=CC(=O)CC[C@]5(C)[C@H]4[C@@H](O)C[C@]3(C)[C@]2(C(=O)CO)O1,fold change,[3]; [8],0.775 (inactive)
same,fold change,[3]; [9],0.796
same,cell count,[3]; [10],4730
same,cell count,[3]; [11],6100
same,z-score,[4]; [12],-0.21 (inactive)
same,z-score,[4]; [13],0.615
C[C@]12CC[C@@H]3c4ccc(O)cc4CC[C@H]3[C@@H]1CCC2=O,fold change,[3]; [8],0.96 (inactive) and 0.932 (inactive) and 0.881 (inactive)
same,fold change,[3]; [9],1.22 and 1.44 and 1.06
same,cell count,[3]; [10],9000 and 8450 and 7620
same,cell count,[3]; [11],9370 and 9060 and 8650
same,SSMD,[6],2.44
same,cell count,[6],6870
same,plate-normalised HSF1 focus index,[6],1.13 (inactive)
same,outcome,[5],inactive
same,z-score,[4]; [12],0.711 (inactive) and 0.373 (inactive)
same,z-score,[4]; [13],0.46 and -0.298
CC1(C)O[C@H]2CC(=O)OC[C@]23[C@H]2CC[C@@]4(C)[C@H](c5ccoc5)OC(=O)[C@H]5O[C@]54[C@]2(C)C(=O)C[C@@H]13,outcome,[1],inactive
same,outcome,[7],inactive
same,outcome,[2],inactive
CCOC(=O)OC(C)OC(=O)[C@@H]1N2C(=O)[C@@H](NC(=O)[C@H](N)c3ccccc3)[C@H]2SC1(C)C (stereo partly drawn),fold change,[3]; [8],0.838 (inactive)
same,fold change,[3]; [9],1.63
same,cell count,[3]; [10],8230
same,cell count,[3]; [11],9820
same,z-score,[4]; [12],0.0142 (inactive)
same,z-score,[4]; [13],-0.106
O=C(Cn1ccnc1[N+](=O)[O-])NCCO,fold change,[3]; [8],0.871 (inactive) and 0.832 (inactive)
same,fold change,[3]; [9],1.39 and 4.67
same,cell count,[3]; [10],8390 and 10900
same,cell count,[3]; [11],9630 and 13100
same,z-score,[4]; [12],-0.801 (inactive)
same,z-score,[4]; [13],-0.143
CC(=O)N[C@@H](CS)C(=O)O,fold change,[3]; [8],1.05 (inactive) and 0.885 (inactive) and 0.922 (inactive)
same,fold change,[3]; [9],0.401 and 1.12 and 0.735
same,cell count,[3]; [10],10500 and 7510 and 10400
same,cell count,[3]; [11],9960 and 8480 and 11200
same,outcome,[5],inactive
same,z-score,[4]; [12],-0.217 (inactive) and 0.201 (inactive)
same,z-score,[4]; [13],0.862 and -0.824
CC[N+](C)(C)Cc1ccccc1Br,fold change,[3]; [8],0.896 (inactive)
same,fold change,[3]; [9],1.09
same,cell count,[3]; [10],8620
same,cell count,[3]; [11],9630
same,z-score,[4]; [12],0.582 (inactive)
same,z-score,[4]; [13],0.0274
CC(=O)O[C@]1(C(C)=O)CC[C@H]2[C@@H]3C=C(Cl)C4=CC(=O)CC[C@]4(C)[C@H]3CC[C@@]21C,z-score,[4]; [12],-0.83 (inactive)
same,z-score,[4]; [13],0.517
CC(=O)OCC(=O)[C@@]1(O)[C@H](C)C[C@H]2[C@@H]3CCC4=CC(=O)C=C[C@]4(C)[C@@]3(F)[C@@H](O)C[C@@]21C,fold change,[3]; [8],0.93 (inactive)
same,fold change,[3]; [9],1.03
same,cell count,[3]; [10],6000
same,cell count,[3]; [11],6450
same,z-score,[4]; [12],-0.294 (inactive)
same,z-score,[4]; [13],0.00126
C[C@@H]1C[C@H]2[C@@H]3C[C@H](F)C4=CC(=O)C=C[C@]4(C)[C@@]3(F)[C@@H](O)C[C@]2(C)[C@@]1(O)C(=O)CO,fold change,[3]; [8],0.863 (inactive)
same,fold change,[3]; [9],1.53
same,cell count,[3]; [10],6000
same,cell count,[3]; [11],6940
same,z-score,[4]; [12],0.578 (inactive)
same,z-score,[4]; [13],0.936
OCC(O)CN1CCN(c2ccccc2)CC1 (stereo not drawn),fold change,[3]; [8],0.91 (inactive) and 0.902 (inactive) and 0.934 (inactive)
same,fold change,[3]; [9],1.09 and 0.695 and 0.504
same,cell count,[3]; [10],7870 and 8950 and 8400
same,cell count,[3]; [11],8650 and 9930 and 8990
same,z-score,[4]; [12],-0.14 (inactive) and -0.167 (inactive) and 0.182 (inactive)
same,z-score,[4]; [13],-0.169 and -0.218 and 0.0795

# Reference: PubChem BioAssay
